NS1 inh – qHTS Assay for Inhibitors of Influenza NS1 Protein Function. Potency, µM (top dose mostly 46.1 µM), for inactives: at the highest dose activity, positive = more growth. hit rate 0.4% among 270,000. AID 2326, 2010; calls by dose curve; further: potency means the concentration at half of the fitted maximal effect; actives are rising curves; nearly all actives have a fitted effect of over 50% in size
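A cell-based growth assay was used: compounds that relieve NS1-induced slow growth of budding yeast raise OD600. Assay medium was yeast nitrogen base with ammonium sulphate and -URA supplement, pH 6.0, with 2% galactose.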
Shiga toxin inh – A qHTS for Small Molecule Inhibitors of Shiga Toxin; Vero cells, Shiga toxin protein synthesis inhibition reporter; inhibition, % at 38.7 µM; hit rate 9.2% among 290,000; AID 2315, 2010; in the data active means inhibition mostly above about 28%, no sharp cut-off; inactive means mostly below about 43%; further: 0% is about no effect
Pf growth 48h – Primary qHTS for delayed death inhibitors of the malarial parasite plastid, 48 hour incubation. P. falciparum luciferase growth in erythrocytes, 48 h. Potency, µM (highest dose often 28.7 µM), without a hit: at the top dose activity change, negative = inhibition, hits mostly inhibitors. hit rate 5.9% among 310,000. AID 504832, 2011; further: potency means the concentration at half of the fitted maximal effect; on the % scale 0 is the no-effect control and ±100 the full control effect
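Here the parasites carry a stable luciferase gene and grow inside erythrocytes in Albumax-based RPMI medium with compound for one erythrocytic cycle. Activity is scored as loss of luminescent signal.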
Pf growth 96h – Primary qHTS for delayed death inhibitors of the malarial parasite plastid, 96 hour incubation; P. falciparum luciferase reporter growth, 96 h; Potency, µM (doses to about 28.7 µM), inactives show at the top dose activity change, negative = inhibition, most hits filed as inhibitors; hit rate 6.9% among 320,000; AID 504834, 2011; further: potency means the concentration at half of the fitted maximal effect; on the % scale 0 is the no-effect control and ±100 the full control effect
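Cell-based qHTS: luciferase-tagged P. falciparum in erythrocytes (2% hematocrit, 0.05% parasitemia final) incubated with compounds for 96 hours, 37 C, 5% CO2; luciferase detection reagent then added and luminescence measured.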
Cycloheximide cs – Cycloheximide Counterscreen for Small Molecule Inhibitors of Shiga Toxin; hit rate 12% among 300,000; cell reporter, cycloheximide protein synthesis inhibition counterscreen; max response, %; in the data active means max response mostly above about 13%, no sharp cut-off; inactive means mostly below about 14%; further: read at 38.3 µM for the half of the compounds with a filed dose; 0% is about no effect
SARS PLpro yeast – qHTS of Yeast-based Assay for SARS-CoV PLP. AID 485353, 2010. S. cerevisiae expressing SARS-CoV PLpro, growth rescue. hit rate 0.19% among 330,000. Potency, µM (highest dose often 32.9 µM), without a hit: top-dose activity, positive = growth rescue, actives largely listed as activators; calls by dose curve; further: potency means the concentration at half of the fitted maximal effect; 0% is about no effect; nearly all actives have a fitted effect of over 55% in size
The depositor's hits bear a star; ? = inconclusive; / = not tested or not shown; [ ] = remark or other dose. In the library only some 21% were active in any assay of this set; here they are far more common. Unless noted, the call rests on the fitted dose curve; in most records, active means well fitted inhibition curve with a large enough effect; inconclusive means small, poorly fitted or top-dose-only effect, or another doubt; inactive means no such curve, though single readings can be large or run the other way.

SMILES	NS1 inh	Shiga toxin inh	Pf growth 48h	Pf growth 96h	Cycloheximide cs	SARS PLpro yeast
Cn1c(SCC(=O)C(C)(C)C)nnc1-c1ccncc1	8.1%	-14.5	/	5.2%	-4.0	9.7%
O=C(CCc1ccccc1)NCc1ccc2c(c1)OCO2	5.2%	19.4	17.9%	-28.6%	14.0*	-2.9%
Cc1cccc(NC(=O)c2cccc(Cn3cc(Br)c([N+](=O)[O-])n3)c2)c1C	5.0%	8.3	?	?	-3.0	-2.7%
C/C(=N/Nc1ccc(C)cc1)C1(C)N(O)C(C)(C)C(c2ccco2)=[N+]1[O-] (stereo not drawn)	/	35.8	28.0%	137.5%	16.8*	3.1%
Cc1nn(-c2ccccc2)c(N2CCCC2)c1/C=N/NC(=S)Nc1cc(C(F)(F)F)ccc1Cl	12.8%	20.2	11.7µM*	4.15µM*	-3.7	5.3%
CC(=O)c1csc(-c2ccccc2)n1	2.1%	41.1*	4.6%	15.5%	15.9*	-0.8%
COc1ccc(-n2c(O)c(/C=N/NS(=O)(=O)c3ccc(C)c([N+](=O)[O-])c3)c3ccccc3c2=O)cc1OC	5.9%	-10.4	?	11.7µM*	-4.2	-0.4%
O=C(N/N=C/c1c[nH]c2ccccc12)c1cc(Br)ccc1O	-45.5%	28.9	30.5%	-1.9%	17.7	-6.2%
CCOCCCNC(=O)C1CCN(S(=O)(=O)c2cc(Br)cc3c2N(C(=O)CC)CC3)CC1	-12.5%	-10.8	?	?	-7.2	-0.5%
O=S(=O)(NCc1cccnc1)c1ccc2c(c1)OCCO2	15.9%	-2.5	1.9%	13.1µM*	-0.8	17.8%
CCn1nc(C(=O)OC(C(=O)c2c[nH]c3ccccc23)c2ccccc2)c2ccccc2c1=O (stereo not drawn)	14.6%	23.4	0.0%	/	10.7	1.2%
CCOC(=O)C1CCN(S(=O)(=O)c2nc3nc(C)cc(C)n3n2)CC1	8.0%	-18.6	2.0%	10.4µM*	-0.5	4.2%
c1ccc(-c2nc(-c3ccccn3)no2)cc1	-5.6%	-15.1	3.2%	-18.8%	-5.2	-57.8%
CN(C)CCNC(=O)c1onc(CSc2ccc(F)cc2)c1C(=O)NCCN(C)C	18.9%	3.2	13.1µM*	3.0%	-6.2	-4.1%
CC(C)CN(CC(C)C)C(=O)CC(=O)NC(=O)c1ccc(Cl)cc1	-17.8%	-18.7	56.3%	?	-2.3	-3.6%
COC(=O)C(Cc1c[nH]c2ccccc12)NC(=O)CNC(C)=O (stereo not drawn)	-0.9%	-19.9	/	-2.9%	-3.4	17.9%
Cc1cc2cc(C(c3nnnn3C(C)(C)C)N(Cc3ccco3)CC3CCCO3)c(=O)[nH]c2cc1C (stereo not drawn)	15.1%	18.1	?	?	1.2	2.7%
Cc1ccc2ncnc(Nc3cccc(C(=O)O)c3)c2c1	/	3.1	24.6%	?	-1.3	-2.0%
c1ccc(-c2nccc(-c3ccco3)n2)nc1	-0.7%	41.8*	-23.8%	?	22.3	0.9%
CC1CCCCC1NC(=O)CCC(=O)N1CCOc2ccc(Cl)cc21 (stereo not drawn)	-9.5%	-3.7	6.2%	?	-10.8	-3.7%
COc1ccc(OC)c(/C=C2\SC(=S)N(Cc3cccnc3)C2=O)c1	9.3%	-2.9	-14.8%	9.28µM*	-3.5	7.5%
CS(=O)(=O)N(CC(=O)NCCSC1CCCCC1)c1ccccc1	3.7%	-8.3	-8.3%	83.0%	-1.9	0.6%
O=C1CCC(=O)N1CCSC(=S)N1CCSCC1	-5.4%	59.8*	36.7%	65.2%	14.0*	-0.3%
Cc1ccsc1/C=N/NS(=O)(=O)c1ccc([N+](=O)[O-])cc1	-16.2%	30.8	-9.4%	26.3%	47.9*	-14.4%
Cc1ccc(/C(O)=C2/C(=O)C(=O)OC2c2ccc(Cl)cc2)cc1 (stereo not drawn)	21.6%	20.4	-2.2%	72.4%	23.7*	?
SMILES	NS1 inh	Shiga toxin inh	Pf growth 48h	Pf growth 96h	Cycloheximide cs	SARS PLpro yeast
COc1cccc2c1C(=O)c1c(O)c3c(c(O)c1C2=O)C[C@@](O)(C(=O)CO)C[C@@H]3OC1CC(N)C(O)C(C)O1 (stereo partly drawn)	/	/	0.426µM*	0.0675µM*	/	/
Cc1ccc(S(=O)(=O)NCC(=O)Nc2cccnc2)cc1C	/	/	/	/	/	2.3%
COc1ccc(/C=C/C(=O)NNc2c(F)c(F)cc(F)c2F)cc1OC	-5.4%	16.2	?	?	-1.5	-9.7%
COc1ccc(CNC(=O)CN(Cc2ccccc2)C(=O)CCC(=O)Nc2ccccn2)cc1	2.9%	-3.9	4.8%	22.2%	-7.0	0.0%
CCOc1ccc(-c2n[nH]c(C)c2-c2ccccc2OC)c(O)c1	-34.7%	-9.9	3.29µM*	-28.2%	-1.0	-26.8%
Cc1ccc(C)c(OCCC(=O)OCC(=O)NCCc2ccc(S(N)(=O)=O)cc2)c1	/	/	2.2%	33.8%	/	-0.4%
COc1cc(OC)c2c(-c3ccccc3)cc(=O)oc2c1C(CC(=O)N1CCOCC1)c1ccc(N(C)C)cc1 (stereo not drawn)	-46.7%	-12.1	7.38µM*	?	14.5	0.5%
COC(=O)CCC(=O)OC1(C)C(=O)C2=CN(CC(C)C)C(c3ccc(OC)cc3)=CC2=C(Br)C1=O (stereo not drawn)	29.5%	-1.8	?	13.1µM*	-1.7	-1.9%
COc1ccc2oc(C(=O)N(Cc3ccco3)Cc3cccs3)c(C)c2c1	/	/	?	?	/	-11.7%
O=C(O)c1ccc(COc2ccccc2/C=C2\NC(=O)N(Cc3ccccc3)C2=O)cc1	/	-9.2	?	?	2.1	-0.3%
CCN(CC)CCC(c1ccc(N(C)C)cc1)c1c(OC)cc(OC)c2c(-c3ccccc3)cc(=O)oc12 (stereo not drawn)	-20.8%	-19.4	8.28µM*	3.7µM*	-10.4	-1.2%
O=S(=O)(Nc1ccc2c(c1)nc1n2CCN(Cc2ccccc2)C1)c1ccc(F)cc1	14.6%	-13.1	11.7µM*	-15.9%	-5.3	-3.1%
CCCNC(=O)c1ccc(S(=O)(=O)c2ccc(OC)cc2)c([N+](=O)[O-])c1	-7.5%	-4.7	11.7µM*	3.5%	0.6	-3.2%
O=C(O)c1ccc(NC(=O)c2ccccc2NC(=O)c2ccccc2Br)cc1	28.5%	-3.9	3.3%	?	-0.4	-0.2%
C[n+]1cn(Cc2ccc(C#N)cc2)c2ccccc21	0.3%	-7.3	-34.9%	?	6.7	-0.4%
Cc1cc(C)c(S(=O)(=O)Nc2ccc(N(C)C)cc2)c(C)c1-n1cnnn1	-42.9%	75.9*	24.5%	0.7%	42.9*	-2.1%
CCc1ccc(N2CSC3=C(C#N)C(c4cccs4)CC(=O)N3C2)cc1 (stereo not drawn)	-91.1%	35.3	25.7%	/	14.8*	0.2%
CCOC(=O)/C=c1\sc2n(c1=O)CCN=2	-12.7%	-21.2	1.2%	?	-3.7	?
CC(=O)Nc1cccc(NC(=O)c2cc3ccccc3o2)c1	-7.0%	48.9	/	188.0%	33.0*	0.2%

High-throughput results deposited in PubChem by National Center for Advancing Translational Sciences (NCATS).
